About 79,000 compounds went through this panel and 15% of them were active in at least one assay; those are over-represented in the sample as a whole. A number with no mark means an inactive call. Calls of active or inactive are those of the source. No stated cut-off is given here; in the data, active means growth inhibition above about 70%; inactive means the rest.

A short description of assay [1]: NCI Yeast Anticancer Drug Screen. Data for the rad50 strain (AID 155).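 Further: 0% = growth of vehicle-only cultures of the same strain.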 The conditions noted are these: S. cerevisiae rad50 strain growth inhibition, active compounds read high. The essentials: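 Readout: growth inhibition relative to vehicle-treated cultures. Compound exposure was carried out in a genetically defined yeast strain deficient in DNA damage repair.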
Assay [2] in a line: NCI Yeast Anticancer Drug Screen. Data for the mec2-1 strain (AID 157). The conditions noted are these: S. cerevisiae mec2-1 strain, active compounds read high. Put shortly: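 Cells of the genetically defined mec2-1 yeast strain are incubated with test compound. Inhibition of growth is calculated against vehicle-treated controls.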
The nature of assay [3]: NCI Yeast Anticancer Drug Screen. Data for the sgs1 mgt1 strain (AID 161).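 Further: 0% = growth of cultures given vehicle only.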 Conditions: S. cerevisiae sgs1 mgt1 strain, active compounds read high. Put shortly: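 Test agents were incubated with a DNA-repair-mutant yeast strain. Growth was then read and compared against vehicle-treated controls.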
The nature of assay [4]: NCI Yeast Anticancer Drug Screen. Data for the cln2 rad14 strain (AID 165).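 Further: 0% = growth equal to vehicle treated cultures.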 The conditions noted are these: S. cerevisiae cln2 rad14 strain, active compounds read high. The essentials:
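The screen exposed genetically defined yeast (cln2 rad14) to test compounds and scored growth inhibition relative to vehicle-treated controls.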

Assay [5] is described as follows: NCI Yeast Anticancer Drug Screen. Data for the bub3 strain (AID 167). Conditions: S. cerevisiae bub3 mutant strain, active compounds read high. Put shortly:
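Readout: yeast growth inhibition, expressed relative to vehicle-only wells. The test organism is a mutant strain from a panel with lesions in DNA repair or checkpoint genes.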

Assay [6] is described as follows: NCI Yeast Anticancer Drug Screen. Data for the mlh1 rad18 strain (AID 175). The conditions noted are these: S. cerevisiae mlh1 rad18 strain growth inhibition, active compounds read high. Put shortly: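 Compound-treated yeast growth, normalised to vehicle controls. Strain bears defined DNA repair mutations.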
[7] abbreviates: at 5.0 µM (retest, dose inferred, filed as 0.5).
Setting [8] is: at 50.0 µM (retest, dose inferred, filed as 5.0).

As to `C=CC[C@]1(C(C)C(OC(C)=O)c2ccc3c(c2)OCO3)C[C@@H](OC)C=CC1=O` (stereo partly drawn), the growth inhibition is 10% in assay [1] (setting [7]); 98% (active) in assay [1] (setting [8]); 10.5% in assay [1] (at 50.0 µM); 10% in assay [2] (setting [7]); 98% (active) in assay [2] (setting [8]); -0.85% in assay [2] (at 50.0 µM). The growth inhibition in assay [3] (setting [7]) was 10%; in assay [3] (setting [8]) it was 98% (active); in assay [3] (at 50.0 µM) it was -0.2%; in assay [4] (setting [7]), -3%; in assay [4] (setting [8]), 98% (active); in assay [4] (at 50.0 µM), -12.7%. Further, the growth inhibition in assay [5] (setting [7]) is 4%; in assay [5] (setting [8]), 98% (active); in assay [5] (at 50.0 µM) it was 1.4%; in assay [6] (setting [7]) it was 9%; in assay [6] (setting [8]) it was 98% (active); in assay [6] (at 50.0 µM), 40%.
As to `O=C([O-])c1ccc([I+]c2ccccc2)cc1`, the growth inhibition is 9% in assay [1] (setting [7]); 65% in assay [1] (setting [8]); 57% in assay [1] (at 50.0 µM); 8% in assay [2] (setting [7]); 72% (active) in assay [2] (setting [8]); 41.8% in assay [2] (at 50.0 µM). Besides, the growth inhibition in assay [3] (setting [7]) was 18%; in assay [3] (setting [8]) it was 67%; in assay [3] (at 50.0 µM), 48.1%; in assay [4] (setting [7]), 1%; in assay [4] (setting [8]), 47%; in assay [4] (at 50.0 µM) it was 65.7%. Moreover, the growth inhibition was 12% in assay [5] (setting [7]); 79% (active) in assay [5] (setting [8]); 47% in assay [5] (at 50.0 µM); 10% in assay [6] (setting [7]); 80% (active) in assay [6] (setting [8]); 80.9% (active) in assay [6] (at 50.0 µM).
Take `O=[N+]([O-])/C(C(Cl)=C(Cl)Cl)=C(/Sc1ccccc1)N1CCOCC1`: the growth inhibition was 5% in assay [1] (setting [7]); 99% (active) in assay [1] (setting [8]); 88.2% (active) in assay [1] (at 50.0 µM); 2% in assay [2] (setting [7]); 99% (active) in assay [2] (setting [8]); 91.8% (active) in assay [2] (at 50.0 µM). The growth inhibition in assay [3] (setting [7]) was -4%; in assay [3] (setting [8]), 99% (active); in assay [3] (at 50.0 µM), 85.8% (active); in assay [4] (setting [7]), -7%; in assay [4] (setting [8]), 99% (active); in assay [4] (at 50.0 µM) it was 89.2% (active). Moreover, the growth inhibition in assay [5] (setting [7]) is -20%; in assay [5] (setting [8]) it was 99% (active); in assay [5] (at 50.0 µM), 89.5% (active); in assay [6] (setting [7]), 15%; in assay [6] (setting [8]), 98% (active); in assay [6] (at 50.0 µM), 83.2% (active).
For the molecule `Cn1cnc([N+](=O)[O-])c1Sc1nc2cccnc2s1`, the growth inhibition was 45% in assay [1] (setting [7]); 80% (active) in assay [1] (setting [8]); 79.5% (active) in assay [1] (at 50.0 µM); 34% in assay [2] (setting [7]); 77% (active) in assay [2] (setting [8]); 77.1% (active) in assay [2] (at 50.0 µM). Further, the growth inhibition is 40% in assay [3] (setting [7]); 59% in assay [3] (setting [8]); 67.8% in assay [3] (at 50.0 µM); 29% in assay [4] (setting [7]); 44% in assay [4] (setting [8]); 52% in assay [4] (at 50.0 µM). In addition, the growth inhibition was 38% in assay [5] (setting [7]); 68% in assay [5] (setting [8]); 71.8% (active) in assay [5] (at 50.0 µM); 54% in assay [6] (setting [7]); 90% (active) in assay [6] (setting [8]); 75.6% (active) in assay [6] (at 50.0 µM).
Take `CN(C=O)c1ccc2c(c1)Cc1ccccc1-2`: the growth inhibition in assay [1] (setting [7]) is 14%; in assay [1] (setting [8]) it was 80% (active); in assay [1] (at 50.0 µM) it was 47.7%; in assay [2] (setting [7]), 4%; in assay [2] (setting [8]), 22%; in assay [2] (at 50.0 µM), 24.8%. Moreover, the growth inhibition in assay [3] (setting [7]) was 27%; in assay [3] (setting [8]) it was 82% (active); in assay [3] (at 50.0 µM), 44.9%; in assay [4] (setting [7]), 2%; in assay [4] (setting [8]), 40%; in assay [4] (at 50.0 µM), 58.8%. For the same molecule, the growth inhibition in assay [5] (setting [7]) is 15%; in assay [5] (setting [8]) it was 55%; in assay [5] (at 50.0 µM), 22.2%; in assay [6] (setting [7]), 13%; in assay [6] (setting [8]), 74% (active); in assay [6] (at 50.0 µM) it was 82% (active).
Take `CCN(CC)CCCNc1nccc2c(C)c3[nH]c4ccncc4c3cc12`: the growth inhibition was 41% in assay [1] (setting [7]); 54% in assay [1] (setting [8]); 59.4% in assay [1] (at 50.0 µM); 18% in assay [2] (setting [7]); 33% in assay [2] (setting [8]); -2% in assay [2] (at 50.0 µM). The growth inhibition in assay [3] (setting [7]) is 38%; in assay [3] (setting [8]), 43%; in assay [3] (at 50.0 µM), -1.7%; in assay [4] (setting [7]), 19%; in assay [4] (setting [8]) it was 23%; in assay [4] (at 50.0 µM), 10.1%. In addition, the growth inhibition in assay [5] (setting [7]) is 24%; in assay [5] (setting [8]), 22%; in assay [5] (at 50.0 µM) it was -6.45%; in assay [6] (setting [7]) it was 48%; in assay [6] (setting [8]) it was 64%; in assay [6] (at 50.0 µM), -36.5%.

The values above are taken from PubChem BioAssay (NCI).
